{"source": "PubChem BioAssay (NCATS)", "note": "Inconclusive results are not listed. Activity calls are given as the source filed them. The call rests on the fitted dose curve; in most records, active means well fitted curve in the direction sought with a large enough effect; inconclusive means small, poorly fitted or top-dose-only effect, or another doubt; inactive means no such curve, though single readings can be large or run the other way.", "data": [{"assay": "Viability counterscreen for antagonist of constitutive androstane receptor (CAR) against the NCATS DSHEA and TCM libraries (AID 1794837);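 further: compound exposure lasted 24 h before viability reading; 0% is about no effect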", "details": "CAR reporter cell line viability counterscreen, qHTS; series mostly up to 40 µM", "outline": "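Fluorescence from CellTiter-Fluor reports live-cell protease activity in HepG2-CYP2B6-hCAR cells treated for 24 h with substances alongside 48 uM CITCO.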", "values": [{"smiles": "CC[C@H](CC[C@@H](C)[C@H]1CC[C@H]2[C@@H]3CC=C4C[C@@H](O)CC[C@]4(C)[C@H]3CC[C@]12C)C(C)C", "outcome": "inactive"}, {"smiles": "CC(C)=CCC/C(C)=C/CC/C(C)=C/CC/C(C)=C/CC1=C(C)C(=O)c2ccccc2C1=O", "outcome": "inactive"}, {"smiles": "CC/C=C\\C/C=C\\C/C=C\\C/C=C\\C/C=C\\C/C=C\\CCC(=O)O", "outcome": "inactive"}, {"smiles": "COC1=C(OC)C(=O)C(C/C=C(\\C)CC/C=C(\\C)CC/C=C(\\C)CC/C=C(\\C)CC/C=C(\\C)CC/C=C(\\C)CC/C=C(\\C)CC/C=C(\\C)CC/C=C(\\C)CCC=C(C)C)=C(C)C1=O", "outcome": "inactive"}, {"smiles": "CCCCCCCCCCCC(=O)OCC(O)CO", "note": "(centres undefined)", "outcome": "inactive"}, {"smiles": "CCCCC/C=C\\C/C=C\\C/C=C\\CCCCC(=O)O", "viability change, negative = cytotoxic": "-4.69% [at 5 µM] (inactive)"}, {"smiles": "C=C1CC[C@H](O)C/C1=C\\C=C1/CCC[C@]2(C)[C@@H]([C@H](C)CCCC(C)C)CC[C@@H]12", "outcome": "inactive"}, {"smiles": "CC/C=C\\C/C=C\\C/C=C\\CCCCCCCC(=O)O", "outcome": "inactive"}, {"smiles": "CC/C=C\\C/C=C\\C/C=C\\C/C=C\\C/C=C\\CCCC(=O)O", "outcome": "inactive"}]}]}
